Here are results for 40 molecules from PubChem BioAssay AID489036 (National Center for Advancing Translational Sciences (NCATS), 2010).

Several values for one entry are separate records, joined by “and”; a condition that tells them apart may be missing. Identical values can stand only once. Inconclusive results are not listed. Activity calls are given as the source filed them. The call rests on the fitted dose curve; in most records, active means well fitted inhibition curve with a large enough effect; inconclusive means small, poorly fitted or top-dose-only effect, or effect the other way; inactive means flat fitted curve, though single readings scatter.

This experiment is described as follows: VP16 selectivity assay for inhibitors of ROR gamma transcriptional activity. The conditions noted are these: Drosophila Schneider Gal4-VP16 UAS-luciferase reporter, 20 h; series mostly up to 92.2 µM. The text has this: NIH Molecular Libraries Probe Production Network [MLPCN] NIH Chemical Genomics Center [NCGC] MLPCN Grant: R03 DA026211-01 Assay Provider: Dan Littman, New York University Assay Overview: The retinoic acid-related orphan receptor (ROR) gamma is a transcription factor that has a central role in the differentiation of Th17 cells, a subset of T helper cells that secrete the inflammatory cytokines IL-17, IL-17F, and IL-22. Th17 cells have been implicated in graft versus host disease, autoimmune disease and asthma. ROR gamma is induced in naive T helper cells in the presence of TGF-beta combined with IL-6, IL-21, or IL-23, and thereafter directs the expression of the Th17 lineage cytokines. To identify nonspecific inhibitors, a Drosophila Schneider cell line was stably transfected with two vectors: a gene expressing a fusion of the Gal4 DNA binding domain and VP16 transactivation domain under the control of the metallothionine promoter and a Photinus luciferase reporter regulated by the Gal4 binding site enhancer, UAS. […] Small molecule inhibitors that inhibit components common to the RORgt and VP16 assays, such as the Gal4 DNA binding domain or the UAS luciferase reporter, will be active in both assays and thus scored as nonspecific.
Assay Protocol Summary: For screening, 600 cells in 4 uL/well were dispensed into white solid 1536-well plates (Grenier) using a solenoid-based dispenser. Following transfer of 23 nL compound or DMSO vehicle by a pin tool, the plates were incubated 1 hr at ambient temperature, and 1 uL/well copper sulfate (700 uM final concentration) was added. The plates were centrifuged 15 s at 1000 RPM and incubated 20 hr at ambient temperature. After addition of 1.5 uL Photinus luciferase detection reagent, the plates were incubated 10 min at ambient temperature and then read by an ViewLux (Perkin Elmer) to detect luminescence.
Background: Reporter assays use an easily measured gene product as a stand-in for the process of interest.
Turning to `CC1CCCN(C(=O)CC(c2ccc3c(c2)OCO3)c2ccc(O)cc2O)C1` (stereo not given), the Potency result was “inactive”.

For `COc1cc(O)c(C(CC(=O)N2CC(C)OC(C)C2)c2ccc3c(c2)OCO3)c(OC)c1` (stereo not given), the Potency result was “inactive”.

Take `COc1cc(OC)c(C(CC(=O)N2CCCC(C)C2)c2ccc3c(c2)OCO3)c(OCc2ccccc2)c1` (stereo not given): the Potency was 12.9 µM (active).

Turning to `CCOC(=O)C1CCN(CC(=O)Nc2cc(C)nn2-c2nc3ccccc3s2)CC1`, the Potency was 22.9 µM (active).

On to `CC(C)(C)c1ccc([S+](=O)([O-])Nc2ccccc2C(O)(C(F)(F)F)C(F)(F)F)cc1`, for which the Potency was 11.5 µM (active).

With `Cc1ccc(-c2cn(-c3ccccc3)c3[n+]2CCCS3)cc1`, the Potency was 10.2 µM (active).

Regarding `COc1cc(O)c(C(CC(=O)N2CCCCC2)c2ccc3c(c2)OCO3)c(OC)c1` (stereo not given), the Potency entry is “inactive”.

For the molecule `Cc1ccc(C)c(/C=N/n2cc(-c3ccccc3)[nH]c2=S)c1`, the Potency is 20.4 µM (active).

Regarding `O=C(NC(=S)Nc1nc(-c2ccccc2)cs1)c1cccnc1`, the Potency was 25.7 µM (active).

In the case of `COc1cc(O)c(C(CC(=O)N2CCCC(c3ccccc3)C2)c2ccc3c(c2)OCO3)c(OC)c1` (stereo not given), the Potency entry was “inactive”.

For `Cc1ccc(OCCCC(=O)Nc2nc3ccccc3[nH]2)cc1`, the Potency is 18.2 µM (active).

`CC(C)(C)c1ccc(S(=O)(=O)Nc2ccc(C(O)(C(F)(F)F)C(F)(F)F)cc2)cc1`: the Potency was 18.2 µM (active).

Turning to `COc1cc(O)c(C(CC(=O)N2CCCC(c3nc4ccccc4o3)C2)c2ccc3c(c2)OCO3)c(OC)c1` (stereo not given), the Potency result is “inactive”.

With `COc1cc(O)c(C(CC(=O)N2CCCC(C)C2)c2ccc3c(c2)OCO3)c(OC)c1` (stereo not given), the Potency entry was “inactive”.

Consider `COc1cc(OC)c(C(CC(=O)N2CCCC(C)C2)c2ccc3c(c2)OCO3)c(OC)c1` (stereo not given), for which the Potency is 51.2 µM (active).

Turning to `COc1cc(O)c(C(CC(=O)N2CCCC(C)C2)c2ccccc2OC)c(OC)c1` (stereo not given), the Potency result was “inactive”.

Turning to `COc1ccc2nc(NNC(=O)COc3ccccc3)sc2c1`, the Potency is 6.45 µM (active).

Consider `COc1cc(O)c(C(CC(=O)N2CCC(C)CC2)c2ccc3c(c2)OCO3)c(OC)c1` (stereo not given), for which the Potency result is “inactive”.

For the molecule `COc1ccccc1CNC(=O)[C@@H](NC(=O)C1CCN(C(=O)[C@@H]2CCCN2C(=O)OC(C)(C)C)CC1)C(C)C`, the Potency result was “inactive”.

Take `COCC1CCCCN1C(=O)c1cc(COc2ccc3ncccc3c2)on1` (stereo not given): the Potency was 16.2 µM (active).

`CCOc1cccc(-c2cc(-c3n[nH]c(=S)n3CC)c3ccccc3n2)c1`: the Potency is 2.29 µM (active) and 4.07 µM (active).

Consider `COc1ccc(C(CC(=O)N2CCCC(C)C2)c2ccccc2)cc1` (stereo not given), for which the Potency entry is “inactive”.

For the molecule `O=C(CCCOc1ccccc1)Nc1nc2ccccc2[nH]1`, the Potency was 14.4 µM (active).

For the molecule `COC(=O)c1ccc(OCC(=O)c2ccc(O)cc2O)cc1`, the Potency was 2.04 µM (active).

As to `COc1ccc(-c2nnc(-c3ccc(N(C)C)cc3)o2)cc1`, the Potency result is “inactive”.

For `CCOC(=O)Cn1c(CN2CCc3ccccc3C2)nc2c1c(=O)n(C)c(=O)n2C`, the Potency was 5.12 µM (active).

Turning to `COc1ccc(-c2c[n+]3c(n2-c2ccc(C)cc2)CCCCC3)cc1`, the Potency was 5.12 µM (active).

For the molecule `c1ccc(Cn2c(-c3ccccc3)c[n+]3c2SCCC3)cc1`, the Potency is 45.7 µM (active).

`COc1cc(O)c(C(CC(=O)N2CCCC(C)C2)c2ccc(OC)c(OC)c2)c(OC)c1` (stereo not given): the Potency result is “inactive”.

As for `O=S(=O)(c1ccc(NC(=S)N/N=C/c2ccc(Oc3ccccc3)cc2)cc1)N1CCOCC1`, the Potency is 2.04 µM (active).

On to `C=C1Nc2c(-c3ccc(F)cc3)cnn2C(N)=C1c1ccccc1`, for which the Potency is 0.288 µM (active).

Consider `COc1cc(O)c(C(CC(=O)N2CCCC(C)C2)c2ccc(C)cc2)c(OC)c1` (stereo not given), for which the Potency was 45.7 µM (active).

For `CC1CCCN(C(=O)CC(c2ccc3c(c2)OCO3)c2ccc3ccccc3c2O)C1` (stereo not given), the Potency result is “inactive”.

With `COc1cc(O)c(C(CC(=O)N2CCC[C@@H](C)C2)c2ccc3c(c2)OCO3)c(OC)c1` (stereo not given in full), the Potency result is “inactive”.

Take `COc1cc(O)c(C(CC(=O)N2CCCC(C#N)C2)c2ccc3c(c2)OCO3)c(OC)c1` (stereo not given): the Potency entry is “inactive”.

On to `COc1cc(O)c(C(CC(=O)N2CCCC(C)C2)c2ccc(-c3ccccc3)cc2)c(OC)c1` (stereo not given), for which the Potency result was “inactive”.

Regarding `COc1cc(O)c(C(CC(=O)N2CCC(C)CC2)c2ccc(C)cc2)c(OC)c1` (stereo not given), the Potency result was “inactive”.

For the molecule `COc1cc(O)c(C(CC(=O)N2CC(C)NC(C)C2)c2ccc3c(c2)OCO3)c(OC)c1` (stereo not given), the Potency result was “inactive”.

For `COc1cc(O)c(C(CC(=O)N2CCC(c3ccccc3)CC2)c2ccc(OC)c(OC)c2)c(OC)c1` (stereo not given), the Potency result was “inactive”.

Regarding `CC1=C(\C=C/C(C)=C/C=C\C(C)=C\C(=O)O)C(C)(C)CCC1`, the Potency is 8.48 µM (active).
